# Screening data deposited in PubChem BioAssay by National Center for Advancing Translational Sciences (NCATS).
# Sampled rows, rich in hits. Any-hit rate of the full collection: about 6%.
# D1 potentiator: human D1 dopamine receptor positive modulation. HEK293 TREx D1 cells, calcium flux, dopamine EC20 potentiation. potentiation, % at 10 µM. P21728. hit rate 0.036% among 360,000; in the data active = potentiation above about 30%; also: 0% is about no effect
# Target sequence (P21728 whole entry, looked up): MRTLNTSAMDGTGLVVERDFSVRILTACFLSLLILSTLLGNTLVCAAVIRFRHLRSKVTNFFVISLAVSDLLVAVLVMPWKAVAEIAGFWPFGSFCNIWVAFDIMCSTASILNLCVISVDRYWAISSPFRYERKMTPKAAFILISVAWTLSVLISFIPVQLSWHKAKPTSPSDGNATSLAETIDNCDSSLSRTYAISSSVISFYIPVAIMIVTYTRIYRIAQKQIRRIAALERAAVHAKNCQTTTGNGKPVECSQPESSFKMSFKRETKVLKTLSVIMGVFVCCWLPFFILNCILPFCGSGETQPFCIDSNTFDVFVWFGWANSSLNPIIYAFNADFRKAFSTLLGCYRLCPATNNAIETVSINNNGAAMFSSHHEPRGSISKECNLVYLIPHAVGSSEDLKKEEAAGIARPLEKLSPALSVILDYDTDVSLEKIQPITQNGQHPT
# D1 antag: antagonists of human D1 dopamine receptor; P21728; HEK293 TREx D1 cells, calcium flux, dopamine EC80; stronger effect = lower value; activity change, negative = inhibition, % at 10 µM; hit rate 3.2% among 360,000; AID 504652; in the data active = activity change below about -30%; also: % is scaled to controls: 0 for no effect and ±100 for the full control effect
#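 Antagonism measured as reduced calcium response to an EC80 dopamine addition following 180 s compound pre-read; cells were inducible HEK293 Trex D1 plated overnight at 30 C, read kinetically at 1 cycle/sec.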
# D1 agonist: human D1 receptor agonism; HEK293 T-REx D1 cells, calcium flux, agonist mode; hit rate 1% among 360,000; activation, % at 2 µM; P21728; in the data active = activation above about 30%; also: 0% is about no effect
#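 Tetracycline-induced HEK293 TREx D1 cells, force-coupled to calcium signalling, were dye-loaded with a no-wash calcium kit. Compound was pin-added after a 10 s baseline. Fluorescence was read kinetically at 1 cycle/s for 180 s, with calcium rises flagged as agonism.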
# DRD3 agonist: agonists of human D3 dopamine receptor | hit rate 0.58% among 410,000 | max activation, % | D3R DiscoveRx beta-arrestin cells, luminescence, 90 min | P35462; in the data active = max activation above about 30%; also: 0% is about no effect
#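 Agonist-mode cell screen: cells plated at 1500/well and incubated overnight at 37 °C, then exposed to library compounds for 90 min at 37 °C. Detection reagent was added for 30–60 min at room temperature, and luminescence was read.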
# BCR signal inh: blocks chronic active B-cell receptor signaling; AID 493014; hit rate 0.05% among 340,000; ABC-DLBCL IkBa-CBG/CBR reporter, luminescence ratio, 4 h; Potency, µM (top dose mostly 46.1 µM), for the others: top-dose activity change, negative = inhibition, actives largely listed as inhibitors; active = well fitted inhibition curve with a large enough effect in the signal ratio, with a control signal flat, not every such curve was filed as active; inconclusive = small, poorly fitted or top-dose-only effect, or effect the other way, or a change in a side signal; the % refers to the signal ratio;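 also: potency is read from the fitted curve at half-maximal effect; plate controls were basal doxycycline-induced cells for no effect and cells given 10 µM MG132 for full effect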
#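 TMD8 ABC-DLBCL cells carrying doxycycline-inducible green luciferase fused to IkappaBalpha plus unfused red luciferase were exposed to compounds (up to 46 uM) for 4 hrs at 37C. Activity came from the overlap-corrected green/red luminescence ratio.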
# DRD3 antagonist: D3 dopamine receptor (human) antagonism; D3R cells, DiscoveRx beta-arrestin luminescence, antagonist mode; stronger effect = lower value; max response, negative = inhibition, %; P35462; hit rate 2.5% among 360,000; in the data active = max response below about -50%; inconclusive = no clear call, values can overlap the other calls; also: % is scaled to controls: 0 for no effect and ±100 for the full control effect
#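 Cells expressing the human receptor were seeded at 1500 cells/well, incubated overnight at 37 degrees C in 5% CO2, then exposed to library compounds with dopamine controls for 90 minutes at 37 degrees C before luminescent detection.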
# * hit, by the source's call; ? = inconclusive; nt = not tested or not shown; ! = a repeat was not active.
SMILES,D1 potentiator,D1 antag,D1 agonist,DRD3 agonist,BCR signal inh,DRD3 antagonist
O=C(c1ccc2c(c1)[nH]c(=S)n1c3ccccc3nc21)N1CCN(c2cccc(Cl)c2)CC1,-10,12,3,0,10%,8
CCOC(=O)N1CCN(S(=O)(=O)c2ccc3[nH]c(=O)oc3c2)CC1,3,-11,3,34*,2%,-6
CC(C)[C@H]1CN=C2N(C[C@H](C)NC(=O)CCC3CCCCC3)[C@H](Cc3ccc(O)cc3)CN21,-4,24,2,-72,-6%,-94*
Cc1cccc(Cn2c(NCCO)nc3c2c(=O)n(C)c(=O)n3C)c1,-1,1,1,6,-2%,15
Cc1ccccc1CN1C(=O)C(O)(CC(=O)c2cccc(Br)c2)c2ccccc21 (centres undefined),-3,-2,13,2,nt,nt
COc1ccc(N2CCN(C(=O)CC(C)S(=O)(=O)c3ccc4c(c3)NC(=O)CO4)CC2)cc1 (centres undefined),-3,-32*,5,9,-3%,34
Brc1ccccc1-n1ncc2c1ncn1nc(Cc3ccccc3)nc21,0,-63*,0,1,nt,nt
Cc1ccc(-n2ncc3c(NCCCN4CCOCC4)ncnc32)cc1Cl,-4,-24,7,-16,10%,nt
COc1cc(NC(=O)CSc2nc3nc(C)c(Cc4ccccc4Cl)c(C)n3n2)cc(OC)c1,1,6,-4,2,-5%,nt
CCN(CC)CCn1c(NCc2nc3ccccc3n2Cc2ccccc2)nc2ccccc21,-3,23,8,-34,1%,-55*
CCCNC(=O)C1(C)CCN(Cc2cc(C(F)(F)F)ccc2Cl)C1 (centres undefined),nt,nt,nt,-14,nt,-57*
COc1ccc(Cl)cc1NC(=O)C1CCN(S(=O)(=O)c2ccc(F)cc2)CC1,-2,-4,0,1,nt,nt
COc1ccccc1C(=O)Nc1ccc2nc(SCC(=O)N(C)c3ccccc3)sc2c1,1,-2,8,39*,nt,nt
CN1C(=O)C2(CCCCC2)C1c1ccccc1 (centres undefined),nt,nt,nt,-15,6%,-76*
CCNC(=O)C1(C)CCCN1C(=O)c1ccc(F)c(Cl)c1 (centres undefined),nt,nt,nt,9,nt,27
CN(c1ccccc1)S(=O)(=O)c1ccc(Cl)c(C(=O)Nc2ccc(-c3nc4ccccc4[nH]3)cc2)c1,-10,-30*,5,-4,?,19
Cc1cc(C)n(CC(O)COc2ccc(Cl)cc2Cl)n1 (centres undefined),1,11,-1,4,-2%,-3
Cc1nn(C)c(C)c1NC(=O)/C(C#N)=C\N(C)C,-2,-54*,2,3,-3%,11
CC1Oc2ccc(C#N)cc2N(Cc2ccc(F)cc2)C1=O (centres undefined),nt,nt,nt,10,nt,26
CC1(C)N=C(N)N=C(N)N1c1ccc(OCC(=O)Nc2ccccc2)c(Cl)c1,nt,nt,nt,-6,nt,-62*
O=C(NCCc1ccc(Cl)cc1)C1CCN(S(=O)(=O)c2ccc3[nH]ccc3c2)CC1,0,-5,6,13,nt,nt
CC(C)[C@@H]1CC[C@@H](C)C[C@H]1OC(=O)c1ccccc1O,nt,nt,nt,10,nt,nt
CCCCCCn1c(=O)c(-c2ccccc2)c(O)c2ccccc21,1,17,-3,2,?,?
Cc1cccc(C)c1NC(=O)CSCc1cnn(-c2ccccc2)c1-n1cccc1,-3,5,-2,3,nt,nt
CCC(C)n1c(=N)c(S(=O)(=O)c2ccc(C)cc2)cc2c(=O)n3cc(C)ccc3nc21 (centres undefined),0,0,2,0,nt,nt
SMILES,D1 potentiator,D1 antag,D1 agonist,DRD3 agonist,BCR signal inh,DRD3 antagonist
C#CCOCCOCCOCCNc1nc(N2CCOCC2)nc(N2CCN(C(=O)CCCCCCCCCCNC(=O)[C@@H](CCC(=O)O)n3cc(CCCCCN)nn3)CC2)n1,-4,-8,6,-11,-3%,18
O=S(=O)(c1ccc(NC(=S)N/N=C/c2ccc(N3CCOCC3)cc2)cc1)N1CCOCC1,-7,-44*,2,7,?,2
COc1ccccc1OCCCCN1CCN(c2ccccc2OC)CC1,0,-15,11,3,-8%,-81*
CCC(=O)N1CCc2cc(Br)cc(S(=O)(=O)CCC(=O)NCc3ccc(F)cc3)c21,1,-17,2,9,nt,nt
CCOP(=O)(c1ccccc1)c1nc(-c2ccccc2Cl)oc1N1CCCCC1 (centres undefined),-2,25,27,0,?,-73*
CC(C)(C)C1CCC(=NNc2ccc(S(N)(=O)=O)cc2[N+](=O)[O-])CC1 (centres undefined),-6,4,0,6,3%,-4
CC(C)C[C@@H](COCc1cccc(C(F)(F)F)c1)N1CCN(C(=O)c2ccc(C(F)(F)F)cc2)CCC1=O,nt,nt,nt,13,nt,56
COc1cc(/C=C2\CCc3c2nc2ccccc2c3C(=O)O)cc(OC)c1OC,-6,3,1,5,4%,0
Cc1ccc(C(=O)Nc2ccc(Cc3ccncc3)cc2)cc1[N+](=O)[O-],-6,-35*,10,-6,5%,32
c1ccc(-c2nnc(CN3CCCCC3)o2)cc1,-1,-2,1,-2,?,-5
Cn1c(CCCCCN)nc2ccccc21,3,19,3,0,-1%,-64*
Cc1ccccc1OCC(=O)OCC(=O)c1ccc(OC(=O)c2ccccc2)cc1,-4,-14,24,-8,-9%,23
Cc1ccc(NC(=O)C(=O)NC2CCCCC2)cc1,12,-14,2,6,?,24
COc1cc(N=c2ssnc2Cl)cc(OC)c1,3,-4,5,-8,?,-71*
Cc1ccc(S(=O)(=O)Nc2ccc(O)c(Sc3ncn[nH]3)c2)cc1,16,11,1,21,-6%,1
Cc1ccc2oc(-c3ccc(Cl)cc3)c(O)c(=O)c2c1,-2,-22,71*,18,nt,nt
CCOC(=O)c1nn(C)c(C)c1Cl,-7,-44*,6,-30,-1%,-71*
Cc1ccc(C(=O)Nc2ccc(Oc3cccc(C(F)(F)F)c3)nc2)cc1,3,-31*,30,22,8%,2
CCOc1ccccc1C(=O)N1CCN(CCc2ccccn2)CC1,0,-10,-2,-2,nt,nt
